Results published in publication PMC4336329 (PLoS ONE, 2015).
Out of some 310,000 compounds screened, about 14,000 (4.5%) showed an effect of 50% or more. Effects have a minus sign here. This excerpt belongs to a sample that is enriched for strong results.

molecular target: human ether-à-go-go-related gene (hERG) potassium channel (human, UniProt Q12809); test: primary screen, population patch clamp on CHO cells stably expressing hERG; higher = less effect of the substance
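Further: peak tail current of the secondary pulse compared with the same well before compound.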

Chain of human ether-à-go-go-related gene (hERG) potassium channel (Q12809 whole entry, looked up): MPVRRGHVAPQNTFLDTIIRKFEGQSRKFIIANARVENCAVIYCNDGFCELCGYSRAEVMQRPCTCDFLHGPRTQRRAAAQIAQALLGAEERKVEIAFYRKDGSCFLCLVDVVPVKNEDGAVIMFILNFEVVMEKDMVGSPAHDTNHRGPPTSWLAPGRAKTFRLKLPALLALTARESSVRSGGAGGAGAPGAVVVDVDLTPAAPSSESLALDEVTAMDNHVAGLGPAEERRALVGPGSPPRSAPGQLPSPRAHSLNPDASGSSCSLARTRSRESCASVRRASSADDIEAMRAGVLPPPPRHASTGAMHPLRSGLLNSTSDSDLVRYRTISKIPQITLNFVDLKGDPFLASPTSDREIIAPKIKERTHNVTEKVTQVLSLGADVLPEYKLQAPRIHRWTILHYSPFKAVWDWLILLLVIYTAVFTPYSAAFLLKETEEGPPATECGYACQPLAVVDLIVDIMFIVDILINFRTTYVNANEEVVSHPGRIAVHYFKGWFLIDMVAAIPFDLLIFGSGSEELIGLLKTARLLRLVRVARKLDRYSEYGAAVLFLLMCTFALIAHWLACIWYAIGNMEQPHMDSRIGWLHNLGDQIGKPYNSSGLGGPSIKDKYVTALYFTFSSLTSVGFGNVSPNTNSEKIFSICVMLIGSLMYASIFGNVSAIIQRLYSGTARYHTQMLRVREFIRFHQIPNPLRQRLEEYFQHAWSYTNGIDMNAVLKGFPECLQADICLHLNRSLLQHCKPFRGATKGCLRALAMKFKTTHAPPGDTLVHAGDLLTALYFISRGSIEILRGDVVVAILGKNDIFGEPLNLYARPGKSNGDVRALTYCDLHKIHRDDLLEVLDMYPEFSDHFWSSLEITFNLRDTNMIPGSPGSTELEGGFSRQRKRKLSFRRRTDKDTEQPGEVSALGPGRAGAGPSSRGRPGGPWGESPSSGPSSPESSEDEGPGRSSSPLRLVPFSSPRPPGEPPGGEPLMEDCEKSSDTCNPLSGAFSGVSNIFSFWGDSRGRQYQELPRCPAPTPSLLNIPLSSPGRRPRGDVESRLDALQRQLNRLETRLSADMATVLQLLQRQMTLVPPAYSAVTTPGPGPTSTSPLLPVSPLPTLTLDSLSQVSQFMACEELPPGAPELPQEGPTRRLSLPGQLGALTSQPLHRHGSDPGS

SMILES | hERG current change (%, negative = inhibition) at 10uM
O=C(Nc1ccccc1C(=O)Nc1ccc2c(c1)OCO2)c1cccs1 | 3.6%
CC(C)(C)C(=O)N1CCN(c2ccc(NC(=O)c3ccc([N+](=O)[O-])o3)cc2)CC1 | 10.2%
CCC(NC(=O)c1ccc([N+](=O)[O-])cc1[N+](=O)[O-])c1ccccc1 (stereo not drawn) | -56%
Cc1cc(=O)oc2cc(NC(=O)C3CC(=O)N(Cc4ccccc4)C3)ccc12 (stereo not drawn) | 5.29%
Cc1cccc(NC(=S)NCCc2ccc(S(N)(=O)=O)cc2)c1C | 11.4%
C=CCN1C(=O)/C(=C/C=C2/N(CC)c3ccc(S(=O)(=O)N(C)C)cc3N2CC)SC1=S | -56%
Cc1cccc(CN2CCCC(C(=O)c3ccc4c5c(cccc35)CC4)C2)n1 (stereo not drawn) | -40.7%
COC(=O)c1ccc(CNC(=O)COC(=O)Cc2ccsc2)cc1 | -6.64%
O=C(C[n+]1ccc(C(=O)c2ccccc2)cc1)Nc1ccc(C(F)(F)F)cc1.[Cl-] | -11.6%
COc1ccccc1N1CCN(C2CCCN(C(=O)CC(F)(F)F)C2)CC1 (stereo not drawn) | 12.4%
CSc1sc(-c2nnc(SCC(=O)Nc3ccccc3)n2C)c2c1C=CCC2 | -2.35%
Cc1cn2c(-c3ccc(Cl)cc3)nnc2s1 | -33.3%
O=C(CCc1ccc(S(=O)(=O)N2CCOCC2)cc1)N1CCc2ccccc2C1 | -14.5%
N/C(=N\[N+](=O)[O-])N1CCN(C(=O)c2ccccc2)CC1 | 24.8%
CCOc1ccccc1CN1CCN(Cc2nc3ccccc3s2)CC1CCO (stereo not drawn) | -74.8%
O=C1C(Oc2ccc(Cl)cc2)C(c2ccc3c(c2)OCO3)N1CC1CCCO1 (stereo not drawn) | -28.3%
CCCCn1c(=O)[nH]c(=O)c2c1nc(COc1ccc(C#N)cc1)n2CCC | -57.2%
COc1ccc(C(C(=O)NC2CCCC2)N(C(=O)c2ccoc2C)c2ccc(C)c(C)c2)cc1 (stereo not drawn) | 15.1%
CCN(CC)CCNC(=O)c1cc2c(s1)-c1ccccc1SC2 | -77.8%
Cc1cccc(CSCCNC(=O)CSCc2ccc([N+](=O)[O-])cc2)c1 | -47.8%
COCc1cc(Sc2cccc(Cl)c2Cl)nc(-c2ccccc2)n1 | 9.15%
CCSc1ncnc2c1sc1nc3c(cc12)COC(C)(C)C3 | -2.04%
Cc1ccccc1C(=O)NCC(=O)NCC1(N2CCOCC2)CCCCC1 | -25.7%

SMILES | hERG current change (%, negative = inhibition) at 10uM
CCOc1[nH]n(-c2ccccc2)c(=O)c1C=NCC(=O)OC | -18.8%
Cc1coc2c(C)c3oc(=O)c(CCC(=O)NCCCn4ccnc4)c(C)c3cc12 | -44.4%
COc1ccccc1N1CCN(C(=O)/C=C/c2ccc3c(c2)OCO3)CC1 | -10.5%
CC(=O)Nc1ccc(Oc2ccc(NC(C)=O)c(NC(C)=O)c2)cc1 | 1.5%
O=C(c1ccccc1)N1CCC(CC2CC(c3cccc(Br)c3)=NO2)(C(=O)NCC2CCCCC2)CC1 (stereo not drawn) | -1.49%
CCc1sc(C(C2C(=O)CC(C)(C)CC2=O)C2C(=O)CC(C)(C)CC2=O)cc1[N+](=O)[O-] | -5.07%
Cc1cccc(-n2c(O)c(C=NCc3ccccn3)c3ccccc3c2=O)c1 | -60.9%
Cc1ccc2[nH]c(=O)c(CN(Cc3cccs3)C(=S)NCC3CCCO3)cc2c1 (stereo not drawn) | 8.11%
COc1ccc(C(CNC(=O)c2cc(C)on2)N(C)C)cc1 (stereo not drawn) | 22.1%
O=C(Nc1cccc(-c2nc3ccccc3[nH]2)c1)c1ccco1 | -16.9%
CCOc1ccccc1N1CCN(C(=O)NCc2ccc(F)cc2)CC1 | -9.29%
CCN(CC)S(=O)(=O)c1cccc(-c2nnc(SCCCC(=O)c3ccccc3)o2)c1 | -23.8%
Cc1ccc(-n2cc(CNC(C)Cn3cncn3)c(-c3ccc(F)cc3)n2)cc1 (stereo not drawn) | -60.7%
COc1ccc(CCn2c(=N)c(C(=O)NCC3CCCO3)cc3c(=O)n4ccccc4nc32)cc1OC (stereo not drawn) | -75.9%
CCC1C(=O)C(CC)C(c2ccccc2)NC1c1ccccc1 (stereo not drawn) | 11.9%
Cc1ccc(N(CCCCN2C(=O)c3ccccc3C2=O)C(=O)c2ccc(Cl)s2)cc1 | 2.79%
O=C(NCc1ccco1)c1cc2nc(-c3cccs3)cc(C(F)(F)F)n2n1 | -17.6%
Cc1ccc(S(=O)(=O)N2CCC3(CC2)CC(=O)c2ccccc2O3)cc1 | -25.7%
Cc1ccc2[nH]c(=O)c(CN(CCCN(C)C)C(=O)Nc3ccc(Cl)cc3)cc2c1 | -66.1%
COc1ccc(NC(=O)COC(=O)CCCC2=NS(=O)(=O)c3ccccc3N2)cc1Cl | 38.8%
Cc1ccc2c(c1)C(c1ccc(F)cc1)N(C(=O)c1cc3ccccc3oc1=O)CC(=O)N2 (stereo not drawn) | -55%
COCCN(C(=O)CSc1nnc(Nc2ccc(C)cc2)s1)c1c(N)n(CC(C)C)c(=O)[nH]c1=O | -7.66%
